Pf growth 48h: P. falciparum growth inhibition at 48 hours (one generation) | P. falciparum luciferase growth in erythrocytes, 48 h | Potency, µM (titrated, usually from 28.7 µM), without a hit: at the top dose activity change, negative = inhibition, actives largely listed as inhibitors | 310,000 tested, 5.9% active | AID 504832; active = well fitted inhibition curve with a large enough effect; inconclusive = small, poorly fitted or top-dose-only effect, or another doubt; inactive = no such curve, though single readings can be large or run the other way; note: potency is the fitted concentration of half-maximal effect; % is set by controls: 0 for no effect and ±100 for the full control effect
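Erythrocytes infected with P. falciparum carrying an integrated firefly luciferase reporter (2% hematocrit, 0.1% parasitemia final) were exposed to compounds in RPMI 1640 with 0.5% Albumax at 37 C, 5% CO2. Growth inhibition was scored as reduced luminescence.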
NS1 function inh: influenza NS1 inhibition. Potency, µM (doses to about 46.1 µM), for inactives: at the highest dose activity, positive = more growth. 270,000 tested, 0.4% active. AID 2326; note: potency is the fitted concentration of half-maximal effect; actives are rising curves; nearly all actives have a fitted effect of over 50% in size
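Read-out: OD600 growth recovery of NS1-expressing budding yeast. Cells grown overnight at 30C in -URA glucose medium, washed, resuspended and diluted 1:100 in 2% galactose assay medium, pH 6.0. Same strain lacking NS1 served as positive control.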
Pf growth 96h: P. falciparum growth inhibition at 96 hours; 320,000 tested, 6.9% active; AID 504834; P. falciparum luciferase reporter growth, 96 h; Potency, µM (highest dose often 28.7 µM), for the others: at the top dose activity change, negative = inhibition, hits mostly inhibitors; active = well fitted inhibition curve with a large enough effect; inconclusive = small, poorly fitted or top-dose-only effect, or another doubt; inactive = no such curve, though single readings can be large or run the other way; note: potency is the fitted concentration of half-maximal effect; % is set by controls: 0 for no effect and ±100 for the full control effect
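Compounds incubated with erythrocytes infected by luciferase-expressing P. falciparum (2% hematocrit, 0.05% parasitemia final) for 96 hours, 37 C in 5% CO2. Growth inhibition scored as decreased luciferase luminescence.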
Cycloheximide cs: counter-screen hit for Shiga toxin inhibitors, cycloheximide. cell reporter, cycloheximide protein synthesis inhibition counterscreen. 300,000 tested, 12% active. AID 2314. max response, %; in the data active = max response mostly above about 13%, no sharp cut-off; inactive = mostly below about 14%; note: read at 38.3 µM for the half of the compounds with a filed dose; 0% is about no effect
SARS PLpro yeast: inhibitors of SARS-CoV papain-like protease in yeast; S. cerevisiae expressing SARS-CoV PLpro, growth rescue; Potency, µM (titrated, usually from 32.9 µM), inactives show top-dose activity, positive = growth rescue, actives largely listed as activators; 330,000 tested, 0.19% active; AID 485353; note: potency is the fitted concentration of half-maximal effect; 0% is about no effect; nearly all actives have a fitted effect of over 55% in size
Shiga inhibitor: Shiga toxin inhibition. Vero cells, Shiga toxin protein synthesis inhibition reporter. inhibition, % at 38.7 µM. 290,000 tested, 9.2% active. AID 2315; in the data active = inhibition mostly above about 28%, no sharp cut-off; inactive = mostly below about 43%; note: 0% is about no effect
* = called active by the depositor; i = inactive; ? = inconclusive; . = no result given. The list is not random: actives were taken first. Their share in the collection is about 21%. Unless noted, calls come from the whole dose curve.

SMILES	Pf growth 48h	NS1 function inh	Pf growth 96h	Cycloheximide cs	SARS PLpro yeast	Shiga inhibitor
COc1ccc(OC)c(CC(NC(C)=O)C(=O)NC2CCN(c3c(Cc4ccccc4)c(C)nc4ncnn34)CC2)c1 (configuration not stated)	?	-6.2%	?	-1.4	22.0%	-9.2
Cc1ccc(S(=O)(=O)N2CCC(NC(=O)c3ccccc3)CC2)cc1	27.1%	-2.3%	-16.6%	6.1	1.8%	7.5
Cn1ncc([N+](=O)[O-])c1C(=O)N1CCCCCC1	4.4%	-4.3%	?	1.4	0.7%	-3.5
CC(=O)c1ccc(N2CCN(c3ncccn3)CC2)c([N+](=O)[O-])c1	13.3%	-6.0%	28.3%	10.5	-7.7%	36.1
COCCNC(=S)N(CCc1c(C)[nH]c2ccc(OC)cc12)Cc1ccco1	9.28µM*	-1.1%	244.9%	-3.3	0.8%	12.6
O=C(Nc1c2c(nn1-c1ccc(F)cc1)CS(=O)(=O)C2)C1CCCC1	3.6%	-3.3%	10.4µM*	-2.3	-3.5%	-11.5
COc1ccccc1CNC(=O)C(CC(C)C)NS(=O)(=O)c1ccc2c(c1)oc(=O)n2C (configuration not stated)	.	4.3%	-33.4%	-5.2	9.3%	-9.6
Cc1ccccc1NC(=O)C1CCN(c2cc(-c3ccccc3)nc3ncnn23)CC1	7.38µM*	-2.1%	-18.8%	-2.0	26.6%	7.9
CC(CCN1CCN=C1Nc1ccccc1)c1ccccc1 (configuration not stated)	3.4%	4.7%	?	4.4	3.9%	-7.6
N#CC1=C(N)NC(SCC(=O)Nc2ccccc2)=C(C#N)C12CCCC2	1.65µM*	-4.9%	22.7%	19.2	-1.0%	5.0
COc1ccc(-c2[nH]nc3c2C(c2ccccc2OC(=O)N2CCOCC2)C(C#N)=C(N)O3)cc1 (configuration not stated)	?	-71.9%	29.7%	-2.4	-0.1%	14.5
O=C(c1ccc2[nH]c(=O)c(=O)[nH]c2c1)N1CCN(c2ccccc2)CC1	7.0%	11.2%	-38.2%	-7.7	4.2%	11.3
Cc1cc(C)n2nc(SCCC(=O)NCc3ccccc3)nc2n1	0.0%	-0.7%	?	1.3	0.5%	-18.2
O=C(CSc1nc(=O)n(CCCN2CCOCC2)c2c1CCCC2)Nc1ccc(Cl)cc1	13.1µM*	.	?	.	-6.3%	.
COc1cccc(CC(NC(C)=O)C(=O)NC2CCN(c3c(Cc4ccccc4)c(C)nc4ncnn34)CC2)c1 (configuration not stated)	3.7µM*	2.3%	10.4µM*	0.6	23.0%	9.3
CCC(=O)N1N=C2C3CCN(CC3)C2C1c1ccc(C)cc1 (configuration not stated)	13.7%	2.4%	4.15µM*	-4.4	12.7%	9.8
CC1=C(C(=O)Nc2ccccc2)C2(CCCCC2)C(C#N)=C(S)N1	.	27.0%	10.4µM*	-1.9	8.3%	-18.4
CC(C)C[C@@H](CO)N1CCN(Cc2cccnc2)CCC1=O	66.8%	-13.0%	50.7%	7.4	0.5%	-5.2
CCCN1CCC(NCc2cn(C)nc2-c2ccc(Oc3ccccc3)cc2)CC1	1.65µM*	1.1%	?	6.5	-0.5%	-10.2
CCCc1ncc(C(O)c2cccc(OC)c2)n1C (configuration not stated)	0.6%	-5.9%	41.2%	-2.2	1.6%	14.5
CN1CCN(c2ccc(C(=O)c3ccccc3)cc2[N+](=O)[O-])CC1	47.0%	0.4%	?	40.1*	2.5%	32.0*
COc1ccc(-c2[nH]nc3c2C(c2ccc(OC(=O)N4CCOCC4)cc2)C(C#N)=C(N)O3)cc1 (configuration not stated)	0.6%	-162.5%	13.1µM*	-2.1	-6.5%	-4.7
CCN1CCN(c2oc(-c3ccccc3C)nc2S(=O)(=O)c2ccccc2)CC1	?	.	9.28µM*	.	3.1%	.
O=C(CCN1CCN(c2ccccc2)CC1)NNC(=S)Nc1ccccc1Cl	-7.6%	.	12.2%	4.8	12.2%	-11.3
Cc1ccc2[nH]c3c(c2c1)CN(C(=O)CN1CCN(Cc2ccc4c(c2)OCO4)CC1)CC3	?	-1.8%	9.28µM*	-4.3	-0.3%	-12.3
SMILES	Pf growth 48h	NS1 function inh	Pf growth 96h	Cycloheximide cs	SARS PLpro yeast	Shiga inhibitor
CC(Oc1ccc2c3c(c(=O)oc2c1)CCC3)C(=O)NC1CCN(Cc2ccccc2)CC1 (configuration not stated)	?	3.2%	?	-3.6	-3.0%	-1.1
CCCN1CCN(CCCNC(=S)Nc2ccc(OC)cc2)CC1	0.0%	-1.5%	?	-1.9	-6.1%	-16.8
COc1ccc(-c2nc(CCl)cs2)cc1	47.0%	.	106.8%	44.5*	-0.2%	53.5*
COc1ccc(CNC(=O)CN2c3ccccc3S(=O)(=O)c3ccccc32)cc1	-27.6%	16.2%	4.9%	1.3	-2.1%	0.8
COc1ccccc1CNC(=O)CCn1c(=O)[nH]c2ccsc2c1=O	1.04µM*	2.0%	?	1.5	-7.5%	-4.6
CCCCNC(=O)c1ccccc1NC(=O)CCC	13.2%	-1.7%	-0.5%	-3.5	0.1%	-4.8
CC1CCN(c2oc(-c3ccco3)nc2S(=O)(=O)c2ccccc2)CC1	-16.6%	-19.2%	4.65µM*	1.4	-3.0%	11.8
CCOc1ccc(-c2nc(S(=O)(=O)c3ccccc3)c(NCc3cccnc3)o2)cc1	13.1µM*	?	.	-4.4	3.1%	-5.9
COc1cccc(N(C(=O)CNC(=O)c2ccco2)C(C(=O)NC2CCCC2)c2ccco2)c1 (configuration not stated)	?	4.3%	-2.2%	-5.0	3.0%	-6.9
O=C(N1CCN(Cc2ccc3c(c2)OCO3)CC1)C(Cl)(Cl)Cl	?	-13.3%	?	16.6*	1.0%	67.1*
COc1ccc2c(c1)/C(=C/c1cnc[nH]1)C(=O)N2	?	-102.7%	5.22µM*	-1.3	-16.5%	8.6
COc1cccc(S(=O)(=O)NC2CCN(C#N)C2)c1 (configuration not stated)	40.5%	.	43.9%	.	-3.5%	.
CSC1=C(C#N)C2(CCCCC2)C(C(=O)Nc2ccccc2)=C(C)N1	.	-40.8%	.	.	.	.
COCc1c(C(=O)Nc2cccc(S(=O)(=O)N3CCCCC3)c2)oc2ccccc12	.	.	.	.	-20.0%	.
O=C(Nc1nccs1)C1CCN(S(=O)(=O)c2ccccc2)CC1	6.0%	-5.0%	6.8%	-4.3	-4.4%	-3.9
COCCNS(=O)(=O)c1ccc2c(c1)oc(=O)c1cc(S(=O)(=O)NCCOC)ccc12	?	-3.1%	1.85µM*	-1.8	1.3%	-4.9
COc1ccccc1CNC(=O)C(CCSC)NS(=O)(=O)c1ccc2c(c1)oc(=O)n2C (configuration not stated)	-2.9%	-8.1%	2.08µM*	52.2*	-4.0%	42.5
Cc1ccc(NC(=O)Cn2c(-c3ccc(F)cc3)cnc2SCC(=O)Nc2c(C)cccc2C)cc1	0.1%	5.5%	12.9%	-0.2	-21.2%	1.2
CN(C)S(=O)(=O)c1cccc(COC(=O)c2cccnc2Cl)c1	0.0%	2.9%	0.0%	5.8	-1.1%	-9.7
CCOC(=O)N1CCN(C(=O)c2c(N)no[n+]2[O-])CC1	6.1%	.	117.1%	5.7	1.1%	-22.9
O=[N+]([O-])c1ccc(N/N=C/c2ccc[nH]2)cc1	-23.0%	?	?	84.4*	-68.0%	65.7*
COc1ccc(C(=O)c2cnc(C(C)C)n2C)cc1	20.6%	1.8%	.	16.3*	1.3%	82.2*

Screens deposited in PubChem BioAssay by National Center for Advancing Translational Sciences (NCATS).
